Shown are actives, neighbours in structure and some others; about 4.5% of the full set was active somewhere.
PrP 5UTR inh: suppresses PrP 5' UTR mRNA reporter expression; cell-based PrP 5' UTR mRNA reporter, plate reader; inhibition, % (test concentration not listed); 0.35% of 340,000 active; AID 488862; in the data active = inhibition above about 52%
PfHsp40 yeast: compounds rescuing yeast from Plasmodium falciparum HSP40 toxicity; S. cerevisiae expressing PfHsp40, growth rescue, ATP luminescence; growth rescue, % at 12.5 µM; 0.68% of 340,000 active; in the data active = growth rescue above about 28%, passing the limit was not always enough;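 note: yeast W303a lacking pdr1 and pdr3 grown in galactose medium; growth measured after three days at 30 °C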
GDH-TPI counter-1: counter-screen for M. tuberculosis FBA inhibitors: GDH-TPI coupled enzymes; GDH-TPI coupled enzyme counterscreen, NADH absorbance; inhibition, % at 4.8 µM; 1.2% of 360,000 active; in the data active = inhibition above about 30%
BJeLR lethal: kills HRASV12-expressing BJeLR cells | BJeLR (HRASV12) viability, CellTiter-Glo ATP luminescence, 48 h | inhibition, % (no concentration beside the values) | 0.17% of 300,000 active | AID 1554; in the data active = inhibition above about 50%
PrPC TRFRET: reduces human prion protein on the cell surface; cell surface PrPC, TR-FRET read-out; inhibition, % at 13.8 µM; 0.43% of 370,000 active; in the data active = inhibition above about 24%
FBA Mtb inh: inhibits M. tuberculosis FBA enzyme; inhibition, % at 1 µM; AID 588726; 2.3% of 360,000 active; purified M. tuberculosis FBA, fluorescence read-out; P9WQA3
Target sequence (P9WQA3 whole entry, looked up): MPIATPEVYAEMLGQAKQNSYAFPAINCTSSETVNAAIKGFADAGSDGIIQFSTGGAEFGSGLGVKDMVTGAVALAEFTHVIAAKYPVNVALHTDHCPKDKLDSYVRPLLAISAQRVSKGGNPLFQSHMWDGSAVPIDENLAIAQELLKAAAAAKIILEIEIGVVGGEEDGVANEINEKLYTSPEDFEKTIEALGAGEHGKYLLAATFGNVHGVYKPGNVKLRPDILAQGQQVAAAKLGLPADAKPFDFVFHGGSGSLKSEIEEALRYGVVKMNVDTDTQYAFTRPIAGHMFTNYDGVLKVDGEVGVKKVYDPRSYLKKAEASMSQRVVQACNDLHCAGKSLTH
Mtb FBA inh conf: Mtb FBA inhibition, confirmed. shares compounds with FBA Mtb inh. purified M. tuberculosis FBA, fluorescence read-out. inhibition, % at 1 µM. 78% of 5,600 active
GDH-TPI counter-2: GDH-TPI inhibition counter-screen for FBA inhibitors; shares compounds with FBA Mtb inh; GDH-TPI coupled enzyme counterscreen, fluorescence; inhibition, % at 1 µM; 81% of 5,600 active; AID 652141; in the data active = inhibition above about 10%
Of the large screens only hits and unclear results are named; the others gave an inactive call (follow-up assays come after a bar, where shown). Cut-off read from the data, not from the text of the source, unless noted: active = inhibition above about 27%; inactive = the rest.

Cc1cc(NCCCO)n2nc(-c3cccs3)cc2n1	FBA Mtb inh 33.5 | Mtb FBA inh conf 67.6 | GDH-TPI counter-2 55.9
Cc1ccccc1-c1nnc(SCC(=O)NC2CCCCC2)o1	none
CN1CCN(S(=O)(=O)c2cccc(C(=O)NCc3ccc(Cl)cc3)c2)CC1	FBA Mtb inh 63.7 | Mtb FBA inh conf 47.8 | GDH-TPI counter-2 43.6
CN(C(=O)COC(=O)c1ccccc1NCCO)C1CCS(=O)(=O)C1 (stereo not given)	FBA Mtb inh 103.3 | Mtb FBA inh conf 124.0 | GDH-TPI counter-2 92.6
CCC(C)NS(=O)(=O)c1ccc2[nH]c(=O)oc2c1 (stereo not given)	none (no result: PrP 5UTR inh, PfHsp40 yeast, GDH-TPI counter-1, BJeLR lethal, FBA Mtb inh)
c1ccc(-c2nc3ccccn3c2-c2ccccc2)cc1	FBA Mtb inh 28.9 | Mtb FBA inh conf inactive | GDH-TPI counter-2 inactive
COC(=O)/C(=C/c1c[nH]c2ccccc12)NC(C)=O	none
CC(C)[C@H](NC(=O)N1CCOCC1)C(=O)N1CCC[C@H]1C(=O)NCc1ccccc1	none (no result: PrP 5UTR inh, PfHsp40 yeast, GDH-TPI counter-1, BJeLR lethal, FBA Mtb inh)
Clc1ccc(-c2cnc3cccnn23)cc1	FBA Mtb inh 51.0 (no result: PrP 5UTR inh, PfHsp40 yeast, BJeLR lethal) | Mtb FBA inh conf active | GDH-TPI counter-2 active
Cc1ccc2[nH]c(=O)c3cc(C(=O)N(C)Cc4ccco4)sc3c2c1	FBA Mtb inh 51.3 | Mtb FBA inh conf 186.5 | GDH-TPI counter-2 135.3
CCC[C@H]1[C@@H](OC(=O)NCc2ccc(C)o2)CC[C@@]23CCCN2C(=O)CCC[C@@H]13	none (no result: PrP 5UTR inh, PfHsp40 yeast, GDH-TPI counter-1, BJeLR lethal, FBA Mtb inh)
CCC12CN3CCN(CC(C3)/C1=N/NC(N)=O)C2	none
CCCCNC(=O)C[C@H]1C[C@@]2(C(=O)OC)C(=C[C@H](C(C)C)O[C@@H]2C2CC2)N(CCc2ccc(OC)c(OC)c2)C1=O	none (no result: PrP 5UTR inh, PfHsp40 yeast, GDH-TPI counter-1, BJeLR lethal, FBA Mtb inh)
C=CCNC(=O)CSCc1ccc(Br)cc1	none
O=C(OCC(=O)N1CCN(c2ccccc2)CC1)c1ccccc1NCCO	FBA Mtb inh 100.5 | Mtb FBA inh conf active | GDH-TPI counter-2 active
Cc1ccccc1CC1(CO)CCCN(C(=O)CCCN2CCCCC2=O)C1 (stereo not given)	FBA Mtb inh 29 | Mtb FBA inh conf inactive | GDH-TPI counter-2 23
CCCC(=O)c1c[nH]c(C(=O)N2CCOCC2)c1	none
COc1ccc(NC(=O)c2ccc(S(=O)(=O)N3CC(C)CC(C)C3)cc2)cc1S(N)(=O)=O (stereo not given)	FBA Mtb inh 39 (no result: BJeLR lethal) | Mtb FBA inh conf 180 | GDH-TPI counter-2 152
COc1ccc(NC(=O)c2c(N)no[n+]2[O-])c(OC)c1	none
CCn1cc(-c2ccnc3cc(C(=O)O)nn23)c(C)n1	FBA Mtb inh 84.1 | Mtb FBA inh conf 76.0 | GDH-TPI counter-2 58.1
COc1ccc(N(CC(=O)NC2CCCCC2)C(=O)CCC(=O)Nc2nc(C)cs2)cc1OC	none
Cc1cccc2c1-c1sc(C(=O)Nc3cccc([N+](=O)[O-])c3C)cc1CO2	none
COc1ccc2oc(C(=O)OCC(=O)N3CCCCC3C)c(C)c2c1 (stereo not given)	FBA Mtb inh 63.2 (no result: BJeLR lethal) | Mtb FBA inh conf 195.3 | GDH-TPI counter-2 169.4
COc1ccc2oc(-c3ccncc3)cc(=O)c2c1	FBA Mtb inh 30 (no result: BJeLR lethal) | Mtb FBA inh conf active | GDH-TPI counter-2 active
CCOC(=O)C1=C(N)Oc2c(oc(CO)cc2=O)C1c1ccccc1 (stereo not given)	none
COc1ccc(C(=O)NCc2nnc(SCC(=O)N3CCCc4ccccc43)o2)cc1OC	none
COCC(C)NC(=O)c1cc(OC)cc(OC)c1 (stereo not given)	none
COc1ccccc1-c1oc2ccccc2c1C#CCCO	FBA Mtb inh 65.2 (no result: BJeLR lethal) | Mtb FBA inh conf inactive | GDH-TPI counter-2 inactive
N/C(=N\N=C\c1cccc([N+](=O)[O-])c1)c1nonc1N	none (no result: PrP 5UTR inh, PfHsp40 yeast)
COC(=O)C1(C)NC(=O)c2ccccc2N1 (stereo not given)	FBA Mtb inh 30 | Mtb FBA inh conf 39 | GDH-TPI counter-2 42
CCCn1nc2cc(C(=O)NCc3ccc(C)cc3)ccc2c1OC	FBA Mtb inh 58.5 | Mtb FBA inh conf 44.8 | GDH-TPI counter-2 35.1
CC(C)(C)c1csc(NC(=O)c2cccnc2Cl)n1	none
Cc1ccc(/C=C/C(=O)N2CCN(c3ccc(F)cc3)CC2)o1	FBA Mtb inh 58 | Mtb FBA inh conf 38 | GDH-TPI counter-2 36
CCC(=O)NCCn1ccc2ccccc21	none
O=C(OCC(=O)N1CCN(c2ccccc2)CC1)c1ccccc1OC(F)F	none
c1ccc(CCNc2ncnc3ccccc23)cc1	none
CCCN(CCC)CCNC(=O)c1cc2c(=O)n(CC)c3ccccc3c2s1	FBA Mtb inh 28 | Mtb FBA inh conf 63 | GDH-TPI counter-2 55
O=C(CCCCCN1C(=O)c2cccc3cccc(c23)C1=O)NCCCO	FBA Mtb inh 33 | Mtb FBA inh conf 97 | GDH-TPI counter-2 73
CCOC(=O)c1c(NC(=O)COC(=O)c2nccnc2N)sc2c1CCC2	FBA Mtb inh 45.1 (no result: BJeLR lethal) | Mtb FBA inh conf 123.6 | GDH-TPI counter-2 93.0
c1ccc2c(c1)Oc1cccc3cccc-2c13	FBA Mtb inh 28.5 | Mtb FBA inh conf 85.9 | GDH-TPI counter-2 80.8
Cn1cccc1C(=O)N1CCN(S(=O)(=O)c2ccc(F)cc2)CC1	none (no result: PrP 5UTR inh, PfHsp40 yeast, GDH-TPI counter-1, BJeLR lethal, FBA Mtb inh)
C#CCNC(=O)C[C@H]1C[C@@]2(C(=O)OC)C(=C[C@H](C3CCCC3)O[C@@H]2C)N(CCC2=CCCCC2)C1=O	none (no result: PrP 5UTR inh, PfHsp40 yeast, GDH-TPI counter-1, BJeLR lethal, FBA Mtb inh)
COc1ccc(OC)c2c1CCC2=O	FBA Mtb inh 30 | Mtb FBA inh conf 71 | GDH-TPI counter-2 51
CNC(=O)C(NC(=O)CNC(=O)c1ccc(Cl)cc1)C(C)(C)C (stereo not given)	none
CCOC(=O)C1C[C@@H](O)C=CC1=O (stereo not given in full)	none (no result: PrP 5UTR inh, PfHsp40 yeast, GDH-TPI counter-1, BJeLR lethal, FBA Mtb inh)
Oc1cccc2c(NC(=S)Nc3ccc(SC(F)F)cc3)cccc12	FBA Mtb inh 30.3 | Mtb FBA inh conf active | GDH-TPI counter-2 active
CN1CC=C2C(C#N)=C(N)C(C#N)(C#N)C(Cc3ccccc3)C2C1 (stereo not given)	FBA Mtb inh 32.4 | Mtb FBA inh conf 164.4 | GDH-TPI counter-2 151.3
CN1CCN(Cc2c(O)ccc3c(-c4ccccc4)cc(=O)oc23)CC1	none
O=C(Nc1ccc(Br)cc1F)C1CCCN(S(=O)(=O)c2cnc[nH]2)C1 (stereo not given)	none
COc1ncccc1-c1cnc2cccnn12	FBA Mtb inh 92.0 (no result: PrP 5UTR inh, PfHsp40 yeast, BJeLR lethal) | Mtb FBA inh conf 117.2 | GDH-TPI counter-2 100.1
CCCOc1ccc2c3c(c(=O)oc2c1)CCCC3	FBA Mtb inh 60.0 | Mtb FBA inh conf 97.1 | GDH-TPI counter-2 76.0
O=C(N/N=C/C=C/c1ccccc1)NC1CCCCC1	FBA Mtb inh 68 | Mtb FBA inh conf 167 | GDH-TPI counter-2 145
